Out of some 290,000 compounds screened, about 1,100 (0.38%) were called active. Where a call stands in place of a potency, no number is given. Calls come from the whole dose curve; as a rule, active = well fitted inhibition curve with a large enough effect; inconclusive = small, poorly fitted or top-dose-only effect, or another doubt; inactive = no such curve, though single readings can be large or run the other way. For the sample, actives were picked, then their nearest neighbours and some compounds at random.
Biological target: Pyruvate kinase (Leishmania mexicana) (UniProt Q27686)
Sequence (Q27686 whole entry, looked up): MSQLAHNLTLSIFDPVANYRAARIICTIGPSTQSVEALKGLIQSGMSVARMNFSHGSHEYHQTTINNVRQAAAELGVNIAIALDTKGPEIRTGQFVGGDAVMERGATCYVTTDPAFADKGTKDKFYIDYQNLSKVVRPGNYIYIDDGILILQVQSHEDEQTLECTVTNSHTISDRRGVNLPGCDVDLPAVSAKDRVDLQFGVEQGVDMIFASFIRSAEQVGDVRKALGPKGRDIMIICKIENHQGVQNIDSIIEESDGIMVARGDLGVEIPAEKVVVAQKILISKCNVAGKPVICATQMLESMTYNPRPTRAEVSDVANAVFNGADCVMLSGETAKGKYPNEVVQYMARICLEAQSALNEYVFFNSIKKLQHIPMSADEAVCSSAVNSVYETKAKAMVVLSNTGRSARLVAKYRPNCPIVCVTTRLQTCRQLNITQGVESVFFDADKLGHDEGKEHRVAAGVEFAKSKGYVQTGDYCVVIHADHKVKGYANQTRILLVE
Assay: qHTS Assay for Inhibitors of Leishmania Mexicana Pyruvate Kinase (LmPK)
Conditions: purified LmPK, Kinase-Glo ATP luminescence, 1 h; series mostly up to 57.5 µM
Source text: NIH Chemical Genomics Center [NCGC] Malcolm Walkinshaw, Hugh Morgan, Linda Gilmore University of Edinburgh, UK MLPCN Grant: 1 R03 MH085697-01 NCGC Assay Overview: Pyruvate kinase (L. Mexicana) (LmPK) enzyme was supplied as a highly purified (>95% pure) sulphate-free preparation from University of Edinburgh, UK and assayed for its ability to generate ATP from ADP using phosphoenolpyruvate (PEP) as a substrate. ATP generation was detected in a coupled reaction by luciferase-mediated luminescence, an ATP-dependent process. […] The enzyme was assayed at an intermediate level of activity to screen for both inhibitors and activators.
NCGC Assay Protocol Summary: Three uL of enzyme mix (kept on ice) in assay buffer (50 mM Imidazole pH7.2, 50 mM KCl, 7 mM MgCl2, 0.01% Tween 20, 0.05% BSA) containing PEP (0.5 mM final concentration) and LmPK (0.1 nM final concentration) was dispensed into white solid bottom 1,536 well microtiter plates. 23 nL of compound were delivered by a pin tool and 1 uL of ADP mix in assay buffer (r.t; 0.1 mM final ADP concentration) was added. Plates were incubated at room temperature for 1 hour. Two uL of detection mix (Kinase-Glo, Promega; at 4 degree Celsius protected from light) was added and luminescence read by a ViewLux (Perkin Elmer) at 1 second exposure/plate. Data were normalized to the uninhibited and AC100 inhibition (no enzyme). To monitor activation, the first column contained a five-fold concentration of LmPK (0.5 nM).
Potency is the fitted concentration of half-maximal effect.

Row | Structure (SMILES) | Potency | activity change, negative = inhibition
1 | CC(C)CC(=O)NC(=S)NNC(=O)c1cccc([N+](=O)[O-])c1 | inactive | –
2 | CCOc1ccc(N(CC(=O)Nc2cccc(OC)c2)S(C)(=O)=O)cc1 | inactive | –
3 | Cc1occc1C(=O)Nc1cccc(Cn2cccn2)c1 | inactive | –
4 | COc1ccc(NS(=O)(=O)c2ccc3oc(SCC(N)=O)nc3c2)cc1 | inactive | –
5 | COC(=O)C(C)n1cnc2c(nnn2-c2ccc(F)cc2)c1=O (configuration not stated) | inactive | –
6 | O=C(NCc1ccccc1Cl)C1CCN(c2ncnc3c2nc2n3CCCCC2)CC1 | inactive | –
7 | CSCCC(NS(=O)(=O)c1ccccc1F)C(=O)N1CC=C(c2ccccc2)CC1 (configuration not stated) | inactive | –
8 | Brc1ccc2nc(N3CCCC3)sc2c1 | – | -0.864% [at 11.5 µM] (inactive)
9 | O=C(Nc1ccccc1)c1ccc2c(c1)OCCCO2 | inactive | –
10 | COc1cccc(C(=O)Nc2ccc(N3CCCC3)cc2)c1 | 14.1 µM (active) | –
11 | Cc1cc2c(c(=O)n1Cc1ccccc1)C1O[C@](CCCCN3C(=O)c4ccccc4C3=O)(Cc3ccccc31)O2 | – | -8.6% [at 11.5 µM] (inactive)
12 | c1ccc2[nH]c(-c3nc4ccccc4[nH]3)nc2c1 | 8.91 µM (active) | –
13 | COC(=O)C1=C(C(=O)OC)[C@@H]2N(C)c3ccccc3[C@@]23C[C@@H](C(=O)OC)N(S(=O)(=O)c2ccc(Br)cc2)C3=N1 | – | -0.27% [at 11.5 µM] (inactive)
14 | COc1ccc2oc(=O)c(C(=O)N3CCCC3)cc2c1 | inactive | –
15 | COc1ccccc1Cc1nc(-c2ccc(C)cc2)no1 | inactive | –
16 | Oc1ccc2ccccc2c1N=Nc1nccs1 | inactive | –
17 | Cc1occc1C(=O)Nc1nnc(-c2ccncc2)s1 | inactive | –
18 | CN(C)C(=O)Cn1c(=O)n(S(=O)(=O)c2ccccc2)c2ccccc21 | inactive | –
19 | COc1cccc(CCNC(=O)c2cccc(NC(=O)C3=C(C)OCCS3)c2)c1 | inactive | –
20 | O=C(/C=C/NCc1ccc(F)cc1)c1ccccc1 | inactive | –
21 | O=C(c1ccc(F)cc1)n1c(=S)nc2ccccn21 | 5.01 µM (active) | –
22 | O=C(Cn1c(=S)nc2ccccn21)N1CCc2ccccc2C1 | inactive | –
23 | CCOC(=O)c1c(S(=O)(=O)Nc2cccc(Cl)c2)c(C)n(C)c1C | inactive | –

Row | Structure (SMILES) | Potency | activity change, negative = inhibition
24 | CCCCCC(=O)NC(=S)NNC(=O)c1ccc([N+](=O)[O-])cc1 | 31.6 µM (active) | –
25 | Cc1cnc(NC(=O)c2ccccn2)s1 | 15.8 µM (active) | –
26 | CC(=O)C1=C(C)NC(=O)NC1c1ccc2c(c1)OCO2 (configuration not stated) | inactive | –
27 | CCCn1c(C(C)Nc2nc(-c3ccc(C)cc3)cs2)nc2cc(Cl)c(N3CCCCC3)cc21 (configuration not stated) | inactive | –
28 | N/C(=N\OC(=O)c1cc(-c2ccccc2)nc2ccccc12)c1ccncc1 | inactive | –
29 | O=C(c1ccc(F)cc1)n1cc(C(=S)N2CCOCC2)c2ccccc21 | inactive | –
30 | COc1cc(CO)ccc1OCC(=O)Nc1cccc2ccccc12 | inactive | –
31 | COc1ccc(Sc2nc(-c3ccccc3)ncc2OC)cc1 | inactive | –
32 | CN1CCN(c2ccc(NC(=O)c3ccccc3)cc2)CC1 | inactive | –
33 | CN1CCN(C(=O)C(=O)c2cn(CC(=O)N3CCCC3)c3ccccc23)CC1 | inactive | –
34 | COc1ccccc1C(=O)Nc1ccc(NC(=O)c2ccco2)c(C)c1 | 15.8 µM (active) | –
35 | O=C(CN1CCCCCC1)Nc1ccc(Br)cc1[N+](=O)[O-] | inactive | –
36 | COc1ccc(-n2c(-c3ccc(OC)c(OC)c3)n[nH]c2=S)cc1 | 20 µM (active) | –
37 | CC(C)N(C(=O)c1ccc(-c2ccccc2F)cc1)C(C)C | inactive | –
38 | CC(=O)Nc1ccc(NS(=O)(=O)c2ccc3c(c2)NC(=O)CC(=O)N3)cc1 | inactive | –
39 | COc1cccc(C(=O)NNC(=O)c2cccc(F)c2)c1 | inactive | –
40 | Cc1cccc(N2CCN(S(=O)(=O)c3ccc4[nH]c(=O)c(=O)[nH]c4c3)CC2C)c1 (configuration not stated) | inactive | –
41 | COc1cccc(C(=O)Nc2ccc(N3CCN(C(=O)c4ccco4)CC3)cc2)c1 | inactive | –
42 | CCCCCCCC1=Cc2ccc(F)cc2C(C(C(=O)OC)C(=O)OC)N1C(=O)OC (configuration not stated) | – | -1.7% [at 11.5 µM] (inactive)
43 | c1c2c(cc3sc(N4CCCCC4)nc13)OCCO2 | 6.31 µM (active) | –
44 | Cc1ccc(C(=O)O/N=C(\N)c2ccccn2)cc1Cl | inactive | –
45 | COc1ccc(C(=O)/C=C/Nc2ccccn2)cc1 | 12.6 µM (active) | –
46 | O=C(Nc1cccc([N+](=O)[O-])c1)c1ccc2c(c1)OCO2 | inactive | –

Row | Structure (SMILES) | Potency | activity change, negative = inhibition
47 | Cc1cccc(/C(N)=N/OC(=O)c2ccccc2Cl)c1 | 11.2 µM (active) | –
48 | O=C(COc1ccc(S(=O)(=O)Nc2cccc(C(F)(F)F)c2)cc1)N1CCOCC1 | inactive | –
49 | CC1(C(=O)O)CCC(C(=O)Nc2ccc(Cl)c(Cl)c2)C1(C)C (configuration not stated) | inactive | –
50 | O=C(Nc1ccc(Cl)cn1)c1ccc2c(c1)OCCO2 | 28.2 µM (active) | –
51 | CC(=O)Nc1ccc(NC(=O)c2ccc3c(c2)C(=O)N(c2ccccc2C)C3=O)cc1 | inactive | –
52 | CC1(C(=O)NNC(=S)NCC2CCCO2)CC1(Cl)Cl (configuration not stated) | inactive | –
53 | O=C(NCc1ccccc1)C1CCN(C(=O)Cc2ccccc2)CC1 | inactive | –
54 | Cc1cc(C(=O)N/N=C/c2ccc(O)c([N+](=O)[O-])c2)c(C)n1-c1ccc(F)cc1 | inactive | –
55 | CC(=O)Oc1ccccc1C(=O)Nc1ncc([N+](=O)[O-])s1 | 12.6 µM (active) | –
56 | Cc1nc2cc3c(cc2s1)OCO3 | inactive | –
57 | COCCCNC(=S)NC(=O)c1ccc([N+](=O)[O-])cc1 | inactive | –
58 | CCOc1cccc(/C=N/N2C(=O)CSC2=S)c1O | inactive | –
59 | c1ccc(-c2noc(-c3cccs3)n2)nc1 | 11.2 µM (active) | –
60 | COCCn1cnc2c1c(=O)n(Cc1ccc(Br)cc1)c(=O)n2Cc1ccccc1 | inactive | –
61 | O=C(NCCCNC(=O)c1ccccc1Cl)c1cnccn1 | inactive | –
62 | O=C(CN1C(=O)c2ccccc2C1=O)NCc1ccc(C(=O)O)cc1 | inactive | –
63 | CCOc1ccc(NC(=O)COc2ccc(S(=O)(=O)N3CCCC3)cc2)cc1 | inactive | –
64 | O=C(NC1CCN(C(=S)Nc2ccc(Cl)cc2)CC1)C1CCCCC1 | inactive | –
65 | CCCCNC(=O)N(O)C1N(/N=C/c2ccccc2O)C(=S)SC1(C)C (configuration not stated) | inactive | –
66 | Cc1onc(C(=O)Nc2ccc3c(c2)OCO3)c1[N+](=O)[O-] | inactive | –
67 | Cn1cc([N+](=O)[O-])c(C(=O)Nc2cnn(Cc3ccc(F)cc3)c2)n1 | inactive | –

From PubChem BioAssay AID1721 (National Center for Advancing Translational Sciences (NCATS), 2009)
